From PubChem BioAssay
A selection: hits, their analogues and other compounds. The true share with any hit is near 2.8%.
Integrin act MD = qHTS for Activators of Integrin-Mediated Alleviation for Muscular Dystrophy; alpha7betagal myoblasts, beta-gal FDG fluorescence, 48 h; Potency, µM (doses to about 38.3 µM), for the others: top-dose activation, actives largely listed as activators; 350,000 compounds, 0.064% hits; AID 624291, 2012;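 further: potency means the concentration at half of the fitted maximal effect; 100% = response of the positive control SU9516; nearly all actives have a fitted effect of over 60% in size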
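Alpha7betagal+/- myoblasts (passage 13) were plated 16-24 hr, then exposed to compounds (1:260 dilution of DMSO stock) for 48 hours at 37C. After MPER lysis, β-galactosidase reporter activity was read as FDG fluorescence (ex 480/em 540) after 30 minutes.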
PTHR1 ag = qHTS for PTHR1 Agonists: Primary Screen; AID 743266, 2014; HEK293 GP2 PTHR1 cells, GloSensor cAMP luminescence, 1 h; Parathyroid hormone/parathyroid hormone-related peptide receptor (Homo sapiens), Q03431; 410,000 compounds, 0.075% hits; Potency, µM (titrated, usually from 115 µM), for the others: at the top dose activation, most hits filed as activators; further: potency means the concentration at half of the fitted maximal effect; nearly all actives have a fitted effect of over 55% in size
Target sequence (Q03431 whole entry, looked up): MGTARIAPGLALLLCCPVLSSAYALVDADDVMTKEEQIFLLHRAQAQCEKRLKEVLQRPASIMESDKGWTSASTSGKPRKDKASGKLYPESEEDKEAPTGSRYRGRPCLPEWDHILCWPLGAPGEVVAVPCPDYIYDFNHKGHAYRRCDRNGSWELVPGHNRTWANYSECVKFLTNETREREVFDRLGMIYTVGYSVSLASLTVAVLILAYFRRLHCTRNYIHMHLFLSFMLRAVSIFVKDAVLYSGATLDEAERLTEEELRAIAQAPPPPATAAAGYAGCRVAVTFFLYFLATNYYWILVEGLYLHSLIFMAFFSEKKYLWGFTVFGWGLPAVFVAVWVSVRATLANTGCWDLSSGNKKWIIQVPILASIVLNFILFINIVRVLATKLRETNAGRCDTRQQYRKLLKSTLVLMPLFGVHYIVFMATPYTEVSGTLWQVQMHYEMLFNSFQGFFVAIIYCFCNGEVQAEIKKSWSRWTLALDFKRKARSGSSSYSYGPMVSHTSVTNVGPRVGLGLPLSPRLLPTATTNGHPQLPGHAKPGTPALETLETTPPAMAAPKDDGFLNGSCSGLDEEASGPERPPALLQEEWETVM
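HEK-293-derived GP2 cells expressing PTHR1 and a GloSensor cAMP reporter, 3,000/well, plated overnight, given luciferin plus IBMX (each 0.5 mM as added) for 1 h at 37 °C, then compound for 1 h at 37 °C. Luminescence was read after 15 min at room temperature.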
MBNL1-CUG inh = qHTS Assay for Inhibitors of MBNL1-poly(CUG) RNA binding; Potency, µM (doses to about 57.5 µM), inactives show at the highest dose activity change, negative = inhibition, actives largely listed as inhibitors; 280,000 compounds, 0.036% hits; Muscleblind-like protein 1 (Homo sapiens), Q9NR56; TR-FRET MBNL1-His/biotin-(CUG)12 binding, 665/545 ratio; active means well fitted inhibition curve with a large enough effect in the signal ratio, with a control signal flat, not every such curve was filed as active; inconclusive means small, poorly fitted or top-dose-only effect, or effect the other way, or a change in a side signal; inactive means no such curve, though single readings can be large or run the other way; the % refers to the signal ratio; further: potency means the concentration at half of the fitted maximal effect; on the % scale 0 is the no-effect control and ±100 the full control effect
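MBNL1-His + Biotin-(CUG)12, cpd titration 92 nM–58 uM; Tb anti-His Ab 0.055 ng/ul, SA-XL665 5 nM (final); 60 min RT; ratiometric 665/545 nm, Ex 340 nm; normalized to buffer and full-complex controls.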
DRD3 antagonist = qHTS of D3 Dopamine Receptor Antagonist: qHTS. D(3) dopamine receptor (Homo sapiens), P35462. D3R cells, DiscoveRx beta-arrestin luminescence, antagonist mode; active compounds read low. max response, negative = inhibition, %. 360,000 compounds, 2.5% hits; in the data active means max response below about -50%; inconclusive means no clear call, values can overlap the other calls; further: on the % scale 0 is the no-effect control and ±100 the full control effect
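Cells plated overnight at 1500 cells/well, then exposed to library compounds with dopamine controls for 90 minutes at 37 degrees C. DiscoveRx reagent added for 30–60 minutes at room temperature; luminescence read, quantitative HTS format.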
CBFb RUNX1 block = qHTS Assay for Compounds Blocking the Interaction Between CBF-beta and RUNX1 for the Treatment of Acute Myeloid Leukemia. AlphaScreen CBFb-His/RUNX1-biotin binding, biochemical. Potency, µM (series often up to 59.8 µM), for the others: at the top dose activity, negative = inhibition, actives largely listed as inhibitors. 230,000 tested, under 10 active. AID 1477, 2009; further: % of control where 0% means no effect
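AlphaScreen binding: CBFb-His and RUNX1-biotin (30 nM each) preincubated 20 min, compound added for 15 min, then nickel and streptavidin beads for 90 min, all at room temperature. Disruption of the interaction by any mechanism counts as activity.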
D3 ag = qHTS of D3 Dopamine Receptor Agonist: qHTS; max activation, %; D3R DiscoveRx beta-arrestin cells, luminescence, 90 min; AID 652048, 2013; D(3) dopamine receptor (Homo sapiens), P35462; 410,000 compounds, 0.58% hits; in the data active means max activation above about 30%; further: 0% is about no effect
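Agonist mode: compounds and dopamine controls were applied to plated cells for 90 min at 37 degrees C after an overnight attachment at 1500 cells/well. Luminescent read-out followed 30 - 60 minutes at room temperature with DiscoveRx detection reagent.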
Numbers without * were called inactive; i = inactive; ? = inconclusive; · = no result shown; ! = not confirmed by another sample; [ ] = remark or other dose. Unless noted, the call rests on the fitted dose curve; in most records, active means well fitted curve in the direction sought with a large enough effect; inconclusive means small, poorly fitted or top-dose-only effect, or another doubt; inactive means no such curve, though single readings can be large; an effect the other way counts as inactive or inconclusive.

SMILES	Integrin act MD	PTHR1 ag	MBNL1-CUG inh	DRD3 antagonist	CBFb RUNX1 block	D3 ag
O=C(NC1CCCC1)C(c1ccccc1)n1c(Cc2cc(F)cc(F)c2)nc2ccccc21 (stereo not drawn)	·	-21%	·	9	·	-1
C=CCn1c(N)c(C(=O)N2CCN(C)CC2)sc1=S	11%	i	20%	-54*	4%	-35
C=CCn1c(SCC(=O)Nc2ccccc2C)nc2sc(C)c(C)c2c1=O	-42%	i	13%	6	13%	2
CN(C)CC/C=C1\c2ccc(F)cc2Sc2cc(F)c(Cl)cc21	-65%	-24%	·	-101*	·	-18
S=C(NN=C1C2CC3CC(C2)CC1C3)Nc1ccccc1	-17%	i	-5%	-66*	1%	1
O=C1C(=C(I)I)c2ccccc2-c2ccccc21	-55%	i	·	-100*	·	-35
CC(CN1c2ccccc2Sc2cccnc21)N(C)C (stereo not drawn)	·	·	·	·	·	-17
OCCC1CN(Cc2cccs2)CCN1Cc1ccccc1 (stereo not drawn)	8%	i	1%	-24	-1%	-19
COc1ccc(OC)c(NC(=O)c2nc(S(=O)(=O)Cc3ccccc3)ncc2Cl)c1	-76%	-1%	7%	-104*	·	-38
O=C(NCCCNCc1ccccc1)c1ccccn1	11%	?	4%	-66*!	14%	-15
COc1ccc(CNC(=O)C[C@@H]2C=C[C@@H](NS(=O)(=O)c3cccc(OC)c3)[C@@H](CO)O2)cc1	·	-24%	·	8	·	1
CCCN(CCC)CCCNC(=O)c1cn(C)c2ccc(S(=O)(=O)N(C)C3CCCCC3)cc2c1=O	-4%	i	4%	-2	·	-6
CC1SCCN1S(=O)(=O)c1ccc2ccccc2c1 (stereo not drawn)	13%	i	6%	-59*	19%	0
CN=c1scc(-c2ccc(OC)cc2)n1/N=C(\C)c1cccnc1	5µM*	-35%	·	27	?	35*
COc1ccc2nc(NC(=O)c3nc(S(=O)(=O)Cc4ccccc4)ncc3Cl)sc2c1	·	-42%	·	·	·	-16
CC(=O)NC(C)c1cc(Cl)c2cccnc2c1O (stereo not drawn)	·	-17%	·	·	·	·
CC(C)[N+]1(C)[C@@H]2CC[C@H]1CC(OC(=O)[C@@H](CO)c1ccccc1)C2 (stereo partly drawn)	·	·	·	·	7%[21.7 µM]	·
O=C(N/N=C/c1ccc(OC(F)F)cc1OC(F)F)c1ccc(Br)cc1	2%	-33%	·	-88*	-5%	-13
O=C1C2CCCN2C(=O)N1CCCN1CCN(c2ccc([N+](=O)[O-])cc2)CC1 (stereo not drawn)	-25%	-17%	?	-23	·	-1
CCc1ccc(Nc2n[n+](-c3ccccc3)c(-c3c(Cl)cccc3Cl)s2)cc1	-43%	-39%	6%	-5	·	-30
C=CCNc1nc(NCc2ccccc2)c(C#N)c2c1CN(C)CC2	-23%	i	-2%	-66*	3%	-6
Cc1cc(C)nc(-n2nc(C)c3c2NC(=O)CC3c2ccccc2OC(C)C)n1 (stereo not drawn)	·	-13%	·	·	·	-3
CCOc1ccccc1N(CC(=O)N1CCCCCC1)S(C)(=O)=O	-10%	-21%[57.5 µM]	1%	-18	9%	1
COc1cc(/C=N/Nc2nc3ccccc3s2)cc([N+](=O)[O-])c1O	1%	i	·	-1	?	2
CCc1ccccc1N(CC(=O)NCc1ccco1)C(=O)c1snc(C(N)=O)c1N	-2%	i	?	-55*	0%	-9
SMILES	Integrin act MD	PTHR1 ag	MBNL1-CUG inh	DRD3 antagonist	CBFb RUNX1 block	D3 ag
COc1cc(C(=O)NC(=S)Nc2ccc(N3CCCC3)cc2)cc(OC)c1OC	-16%	-13%	28%	5	·	2
Nc1nc(CN2CCN(c3ccccc3)CC2)nc(N2CCCc3ccccc32)n1	-18%	-18%[57.5 µM]	0%	?	-10%	6
O=C(NC1C2CC3CC(C2)CC1C3)c1ccc(Br)o1 (stereo not drawn)	7%	i	0%	-24	·	-6
CCSc1nc(N)c2c3c(sc2n1)CN(C)CC3	·	·	15%	·	10%	·
COC(=O)C1SCC2C(=O)N(Cc3ccc(F)cc3)CC(=O)N21 (stereo not drawn)	8.9µM*	i	-13%	16	-18%	4
CS(=O)(=O)c1ccc(C(=O)OCc2nnc(-c3ccc(Cl)cc3)o2)cc1[N+](=O)[O-]	-60%	-22%	?	-55*	-18%	-12
COc1cc(/C=N/NC(=O)c2ccncc2)cc(OC)c1OC	-16%	i	15%	2	·	-4
CC(Cc1ccccn1)NC(=O)c1ccc(OC2CCN(CCc3ccccc3)CC2)cc1 (stereo not drawn)	11%	-23%	-4%	-66*	·	-10
CCCNC(=O)C1(C)CCCN(C(=O)c2ccc3c(c2)CCO3)C1 (stereo not drawn)	·	i	·	41	·	3
O=C(NC1CCN(Cc2ccccc2)CC1)c1cccc(NS(=O)(=O)c2ccc(Br)cc2)c1	-15%	-16%	·	-109*	·	-27
COc1ccc(-n2cnnc2SCc2cnc(-c3ccccc3)s2)cc1	-10%	-7%[57.5 µM]	6%	-56*	2%	-5
COc1ccc(CNS(=O)(=O)c2ccc(F)c(C(=O)Nc3c(C)cc(C)cc3C)c2)cc1	·	-30%	·	·	·	-1
C(=C\c1ccccc1)/CN1CCN(C(c2ccccc2)c2ccccc2)CC1	·	6%	4%	-63*	4%	·
CCCC[n+]1c2ccccc2cc2ccccc21	-54%	-46%	17%	-94*	·	2
CC(C)CN1CCC(C(=O)NC(c2ccc(F)cc2)c2ccc3ccccc3n2)CC1 (stereo not drawn)	·	-4%	·	?	·	-14
Cc1ccccc1C(=O)NC1CC2CCC(C1)N2Cc1ccccc1 (stereo not drawn)	0%	i	-3%	-86*	5%	-17
